Results: PubChem BioAssay (NCATS)
Records with an inconclusive call do not appear. Entries that show only a call come without a potency. A number with no mark means an inactive call. Activity calls are given as the source filed them. The call rests on the fitted dose curve; in most records, active means well fitted curve in the direction sought with a large enough effect; inconclusive means small, poorly fitted or top-dose-only effect, or another doubt; inactive means no such curve, though single readings can be large; an effect the other way counts as inactive or inconclusive.

Columns and labels:
[1] = biological target: Rap guanine nucleotide exchange factor 3 (Homo sapiens) (UniProt O95398); assay: Confirmatory qHTS for antagonist of cAMP-regulated guanine nucleotide exchange factor 3 (EPAC1) (AID 1645880); further: nearly all actives have a fitted effect of over 55% in size; further: potency means the concentration at half of the fitted maximal effect
Chain of Rap guanine nucleotide exchange factor 3 (Homo sapiens) (O95398 whole entry, looked up): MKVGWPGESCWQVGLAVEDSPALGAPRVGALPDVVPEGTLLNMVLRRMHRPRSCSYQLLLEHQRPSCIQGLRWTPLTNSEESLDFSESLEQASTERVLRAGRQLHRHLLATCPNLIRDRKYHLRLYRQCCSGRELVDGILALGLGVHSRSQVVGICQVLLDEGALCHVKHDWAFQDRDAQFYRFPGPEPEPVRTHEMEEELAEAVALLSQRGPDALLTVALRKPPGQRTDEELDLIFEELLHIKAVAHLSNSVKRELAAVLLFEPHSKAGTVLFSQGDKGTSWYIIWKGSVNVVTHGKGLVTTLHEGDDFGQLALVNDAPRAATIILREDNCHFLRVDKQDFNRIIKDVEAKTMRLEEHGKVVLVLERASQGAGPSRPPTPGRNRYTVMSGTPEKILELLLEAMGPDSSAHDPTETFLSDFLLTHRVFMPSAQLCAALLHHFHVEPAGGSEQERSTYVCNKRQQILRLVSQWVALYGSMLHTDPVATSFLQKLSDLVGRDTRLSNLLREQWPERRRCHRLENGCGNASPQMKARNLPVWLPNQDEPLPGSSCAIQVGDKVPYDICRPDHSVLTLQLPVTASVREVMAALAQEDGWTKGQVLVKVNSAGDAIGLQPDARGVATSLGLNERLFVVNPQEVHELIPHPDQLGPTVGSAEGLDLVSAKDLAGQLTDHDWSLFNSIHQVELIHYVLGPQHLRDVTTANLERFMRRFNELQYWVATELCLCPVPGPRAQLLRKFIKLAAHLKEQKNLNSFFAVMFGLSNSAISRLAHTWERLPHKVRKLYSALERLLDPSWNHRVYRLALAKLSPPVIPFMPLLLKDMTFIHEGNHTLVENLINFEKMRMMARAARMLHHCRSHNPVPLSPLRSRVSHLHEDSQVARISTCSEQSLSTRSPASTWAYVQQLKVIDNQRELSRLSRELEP
Procedure, shortened: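 Nucleotide exchange uses 100 nM EPAC1, 250 nM RAP1B-BODIPY-GDP and 50 uM GDP, with compounds in a concentration-titration series. After 5 min at room temperature, fluorescence (480 nm ex/540 nm em) is read every 5 min for 30 min. Data are normalized to control ATA and DMSO.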

[2] = biological target: Rap guanine nucleotide exchange factor 3 (Homo sapiens) (UniProt O95398); assay: Confirmatory qHTS for agonist of cAMP-regulated guanine nucleotide exchange factor 3 (EPAC1) (AID 1645881);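 further: EPAC1 catalysed release of BODIPY-GDP from Rap1B seen as fluorescence loss; nearly all actives have a fitted effect of over 75% in size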
[3] = biological target: Rap guanine nucleotide exchange factor 4 (Homo sapiens) (UniProt Q8WZA2); assay: Confirmatory qHTS for agonist of cAMP-regulated guanine nucleotide exchange factor 4 (EPAC2) (AID 1645884);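 further: nucleotide exchange releases bodipy-GDP from Rap1 and this lowers its fluorescence; nearly all actives have a fitted effect of over 65% in size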
Chain of Rap guanine nucleotide exchange factor 4 (Homo sapiens) (Q8WZA2 whole entry, looked up): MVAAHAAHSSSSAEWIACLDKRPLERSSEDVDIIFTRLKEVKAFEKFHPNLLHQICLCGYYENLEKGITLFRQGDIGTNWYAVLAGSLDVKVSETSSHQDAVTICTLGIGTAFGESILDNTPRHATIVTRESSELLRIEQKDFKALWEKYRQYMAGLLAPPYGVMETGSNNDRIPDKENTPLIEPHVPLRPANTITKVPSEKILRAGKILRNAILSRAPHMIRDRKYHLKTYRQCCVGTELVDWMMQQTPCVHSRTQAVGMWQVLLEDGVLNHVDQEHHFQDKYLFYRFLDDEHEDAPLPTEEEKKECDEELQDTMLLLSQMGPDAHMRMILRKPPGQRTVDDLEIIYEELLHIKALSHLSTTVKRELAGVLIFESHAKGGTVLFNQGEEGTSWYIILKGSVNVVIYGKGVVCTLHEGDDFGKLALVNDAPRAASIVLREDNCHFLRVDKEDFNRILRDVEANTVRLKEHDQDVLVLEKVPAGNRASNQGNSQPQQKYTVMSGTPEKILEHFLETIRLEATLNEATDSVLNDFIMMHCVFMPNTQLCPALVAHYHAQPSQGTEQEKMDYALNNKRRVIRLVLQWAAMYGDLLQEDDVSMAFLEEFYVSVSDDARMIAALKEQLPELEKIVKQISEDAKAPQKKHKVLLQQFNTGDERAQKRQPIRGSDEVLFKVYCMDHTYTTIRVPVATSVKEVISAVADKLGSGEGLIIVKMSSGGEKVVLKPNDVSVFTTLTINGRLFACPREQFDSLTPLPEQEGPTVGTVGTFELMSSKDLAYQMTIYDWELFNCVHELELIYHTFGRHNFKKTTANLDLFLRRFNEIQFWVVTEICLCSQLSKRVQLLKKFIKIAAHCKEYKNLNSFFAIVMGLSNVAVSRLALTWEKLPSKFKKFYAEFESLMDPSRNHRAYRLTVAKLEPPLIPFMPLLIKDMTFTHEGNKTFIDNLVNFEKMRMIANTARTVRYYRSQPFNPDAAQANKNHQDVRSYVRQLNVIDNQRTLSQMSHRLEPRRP

[4] = biological target: Rap guanine nucleotide exchange factor 4 (Homo sapiens) (UniProt Q8WZA2); assay: Confirmatory qHTS for antagonist of cAMP-regulated guanine nucleotide exchange factor 4 (EPAC2) (AID 1645885); further: nearly all actives have a fitted effect of over 25% in size; further: potency means the concentration at half of the fitted maximal effect
[5] = biological target: Rap guanine nucleotide exchange factor 3 (Homo sapiens) (UniProt O95398); assay: Counterscreen qHTS for antagonist of cAMP-regulated guanine nucleotide exchange factor 3 (EPAC1) (AID 1645888);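 further: fluorescence loss as bound BODIPY-GDP is released from Rap1B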
Procedure, shortened: (§1)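 Rap1B–BODIPY-GDP (250 nM) with 50 uM GDP; compounds pin-transferred to 9.74 nM–152 uM final (activator) or from 7.32 nM upwards (inhibitor). Fluorescence Ex/Em 480/540 nm read at 5 and 30 min, then after adding cAMP or buffer, at room temperature.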

[6] = biological target: Rap guanine nucleotide exchange factor 3 (Homo sapiens) (UniProt O95398); assay: Counterscreen qHTS for agonist of cAMP-regulated guanine nucleotide exchange factor 3 (EPAC1) (AID 1645889); further: nearly all actives have a fitted effect of over 40% in size
Procedure, shortened: as §1

SMILES	Potency [1]	Potency [2]	activation [3]	Potency [4]	activity change, negative = inhibition [5]	activation [6]	Potency [3]	Potency [5]	Potency [6]
COc1ncc(-c2c(-c3ccccc3OC)sc3ccccc23)cn1	inactive	inactive	-3.13% [at 17.1 µM, percent relative to cAMP agonist control]	inactive	-4.66% [at 30.8 µM]	15.7% [at 30.8 µM]	–	–	–
CCn1c(CNC(=O)COC)nc2ccccc21	inactive	inactive	3.77% [at 17.1 µM, percent relative to cAMP agonist control]	inactive	-4.31% [at 30.8 µM]	4.54% [at 30.8 µM]	–	–	–
COc1ccccc1-n1c(-c2ccccc2)c[n+]2c1CCc1ccccc1-2	inactive	inactive	–	inactive	–	–	inactive	inactive	inactive
COc1cc2c(cc1OC)C(c1ccccc1Cl)N(C)CC2 (stereo not given)	inactive	inactive	2.32% [at 17.1 µM, percent relative to cAMP agonist control]	inactive	3.04% [at 30.8 µM]	9.1% [at 30.8 µM]	–	–	–
CCN1/C(=C/c2ccc3cc(C)ccc3[n+]2CC)Sc2ccccc21	75.7 µM (active)	inactive	–	inactive	–	–	inactive	inactive	inactive
COc1cc(-c2c(CCO)sc3ccccc23)cc(OC)c1OC	inactive	inactive	1.4% [at 17.1 µM, percent relative to cAMP agonist control]	inactive	-51.2% [at 30.8 µM]	8.02% [at 30.8 µM]	–	–	–
COc1ccc(C/C(C)=N/NC(=O)c2cccnc2)cc1	inactive	inactive	-0.201% [at 17.1 µM, percent relative to cAMP agonist control]	inactive	-16% [at 30.8 µM]	7.53% [at 30.8 µM]	–	–	–
COc1cc(OC)c(CNC2CCCCCC2)cc1Br	inactive	inactive	–	inactive	–	–	inactive	inactive	inactive
COc1ccc(C2c3c(ncn(CCCO)c3=N)Oc3ccc4ccccc4c32)cc1 (stereo not given)	inactive	inactive	3.99% [at 17.1 µM, percent relative to cAMP agonist control]	inactive	0.394% [at 30.8 µM]	22.2% [at 30.8 µM]	–	–	–
NS(=O)(=O)c1ccc(-c2cccc(/C=C3\SC(=O)NC3=O)c2)cc1	33.8 µM (active)	inactive	–	inactive	–	–	inactive	inactive	inactive
O=C(c1ccc(Cl)cc1)C(CN1CCCCC1)c1ccccc1 (stereo not given)	37.9 µM (active)	inactive	–	inactive	–	–	inactive	inactive	inactive
Cc1ccc(S(=O)(=O)N2CCN(C(=O)CC(C)n3nc(C)c(Cl)c3C)CC2)cc1 (stereo not given)	inactive	inactive	1.58% [at 17.1 µM, percent relative to cAMP agonist control]	inactive	13.5% [at 30.8 µM]	6.22% [at 30.8 µM]	–	–	–
CC1CCc2c(sc(NC(=O)Cc3ccccc3)c2C(=O)Nc2ccc(Cl)cc2)C1 (stereo not given)	inactive	inactive	–	inactive	–	–	inactive	inactive	inactive
CCOc1cc(C2C3=C(CC(C)(C)CC3=O)N(CCOC)C3=C2C(=O)CC(C)(C)C3)ccc1O	inactive	inactive	–	inactive	–	–	inactive	inactive	inactive
COc1ccc(/C=C(/NC(=O)c2ccccc2)C(=O)N/N=C/c2ccncc2)c(OC)c1	inactive	inactive	2.49% [at 17.1 µM, percent relative to cAMP agonist control]	inactive	28.5% [at 30.8 µM]	12.1% [at 30.8 µM]	–	–	–
CCCCC(CC)Cn1c(Oc2ccccc2)nc2c1c(=O)n(C)c(=O)n2C (stereo not given)	inactive	inactive	–	inactive	–	–	inactive	inactive	inactive
CC(C)N(Cc1cn(C)nc1-c1cccc(Cl)c1)Cc1nccn1C	inactive	inactive	1.24% [at 17.1 µM, percent relative to cAMP agonist control]	inactive	-5.68% [at 30.8 µM]	15% [at 30.8 µM]	–	–	–
COc1ccc(CCNC(=O)CSc2nc(N)c(C#N)c(-c3cccs3)c2C#N)cc1OC	inactive	inactive	3.67% [at 17.1 µM, percent relative to cAMP agonist control]	inactive	-17% [at 30.8 µM]	20.5% [at 30.8 µM]	–	–	–
CCCCN1C(=O)C(O)(c2c[nH]c3ccccc23)c2cc(Br)ccc21 (stereo not given)	inactive	inactive	–	inactive	–	–	inactive	inactive	inactive
CCOC(=O)c1cc(C(C)(C)C)nc(SC)c1C#N	inactive	inactive	–	inactive	–	–	inactive	inactive	inactive

SMILES	Potency [1]	Potency [2]	activation [3]	Potency [4]	activity change, negative = inhibition [5]	activation [6]	Potency [3]	Potency [5]	Potency [6]
Cc1ccc2nc(-c3ccccc3)cc(C(=O)N3CC(C)OC(C)C3)c2c1 (stereo not given)	inactive	inactive	–	inactive	–	–	inactive	inactive	inactive
COC(=O)c1cc2sc(C)cc2n1Cc1cccc(OC)c1	inactive	inactive	–	inactive	–	–	inactive	inactive	inactive
COc1ccc(OC)c([C@@H]2OCCC=C[C@H]2C)c1	inactive	inactive	–	0.0675 µM (active)	–	–	inactive	inactive	inactive
Cc1ccc(C2(C)NC(=O)N(CC(=O)Nc3ccccc3N3CCCCC3)C2=O)cc1 (stereo not given)	inactive	inactive	–	inactive	–	–	inactive	inactive	inactive
Cc1ccc(-c2nc3ccc(Br)cn3c2Cc2ccccc2C(F)(F)F)cc1	84.9 µM (active)	inactive	–	47.8 µM (active)	–	–	inactive	inactive	inactive
C=CCOc1ccc(C(c2c(C(=O)O)[nH]c3ccccc23)c2c(C(=O)O)[nH]c3ccccc23)cc1	33.8 µM (active)	inactive	–	inactive	–	–	inactive	inactive	inactive
Cc1ccc(-c2csc(NS(=O)(=O)c3cccc(F)c3)n2)o1	14.1 µM (active)	inactive	-0.922% [at 17.1 µM, percent relative to cAMP agonist control]	inactive	-6.02% [at 30.8 µM]	14.9% [at 30.8 µM]	–	–	–
O=C(Nc1sc(-c2ccccc2)cc1C(=O)O)c1ccccc1	75.7 µM (active)	inactive	–	inactive	–	–	inactive	inactive	inactive
C/C(=C\C(=O)c1ccccc1)Nc1ccc(O)cc1	inactive	inactive	3.61% [at 17.1 µM, percent relative to cAMP agonist control]	inactive	-14.8% [at 30.8 µM]	29.9% [at 30.8 µM]	–	–	–
CCN(CC)S(=O)(=O)c1cc(NC(=O)Cn2ncc(Cl)c(Cl)c2=O)ccc1C	39.8 µM (active)	inactive	-11.9% [at 17.1 µM, percent relative to cAMP agonist control]	inactive	-2.1% [at 30.8 µM]	5.37% [at 30.8 µM]	–	–	–
CCc1ccc(OCCCSc2nc(-c3ccc(C(C)(C)C)cc3)nc3cc(=O)[nH]n23)cc1	42.6 µM (active)	inactive	–	inactive	–	–	inactive	inactive	inactive
CSc1ccccc1NC(=O)COc1ccccc1C	inactive	inactive	11.3% [at 17.1 µM, percent relative to cAMP agonist control]	inactive	-1.84% [at 30.8 µM]	4.86% [at 30.8 µM]	–	–	–
CC(C)OC(=O)c1c(-c2ccccc2)c(-c2ccccc2)nn(C)c1=O	inactive	inactive	–	inactive	–	–	inactive	inactive	inactive
O=C(C[n+]1cc(Br)cc2ccccc21)c1ccc(F)cc1	inactive	inactive	1.58% [at 17.1 µM, percent relative to cAMP agonist control]	inactive	9.18% [at 30.8 µM]	21% [at 30.8 µM]	–	–	–
COc1cccc(OC)c1C(=O)Nc1ccccc1Sc1ccccc1	inactive	inactive	–	inactive	–	–	inactive	inactive	inactive
Nc1[nH]c(C(=O)c2ccccc2)c(-c2ccccc2C(F)(F)F)c1C(=O)NCCc1cccs1	inactive	inactive	–	inactive	–	–	inactive	inactive	inactive
O=c1[nH]c(/C=C/c2cccc([N+](=O)[O-])c2)c([N+](=O)[O-])c(=O)[nH]1	16.9 µM (active)	inactive	–	inactive	–	–	inactive	inactive	inactive
O=C1NN(c2cccc(Br)c2)C(=O)/C1=C\c1ccccc1	33.8 µM (active)	inactive	–	inactive	–	–	inactive	inactive	inactive
COc1ccc(CN2C(=O)c3cccnc3C2Nc2cc(Cl)c(OC)cc2OC)cc1 (stereo not given)	75.7 µM (active)	inactive	–	inactive	–	–	inactive	inactive	inactive
Cc1[nH]c2ccccc2c1C(=O)C(C)OC(=O)c1ccc(Cl)nc1 (stereo not given)	inactive	inactive	9.38% [at 17.1 µM, percent relative to cAMP agonist control]	inactive	-3.94% [at 30.8 µM]	19.4% [at 30.8 µM]	–	–	–
